Measured values as given in ChEMBL document CHEMBL3988442, “University of Dundee, Small-Polar-MMV Screening Library” (2021).

target: T1, Aspartate--tRNA(Asp/Asn) ligase (Mycobacterium tuberculosis (strain ATCC 25618 / H37Rv)) (UniProt P9WFW3); assay: Assay for Asp RNA synthetase-1 from Mycobacterium tuberculosis; format: functional; design: scale not given: in the data most compounds retested in dose-response had high values; conditions: 30 µM
T1 sequence (whole entry): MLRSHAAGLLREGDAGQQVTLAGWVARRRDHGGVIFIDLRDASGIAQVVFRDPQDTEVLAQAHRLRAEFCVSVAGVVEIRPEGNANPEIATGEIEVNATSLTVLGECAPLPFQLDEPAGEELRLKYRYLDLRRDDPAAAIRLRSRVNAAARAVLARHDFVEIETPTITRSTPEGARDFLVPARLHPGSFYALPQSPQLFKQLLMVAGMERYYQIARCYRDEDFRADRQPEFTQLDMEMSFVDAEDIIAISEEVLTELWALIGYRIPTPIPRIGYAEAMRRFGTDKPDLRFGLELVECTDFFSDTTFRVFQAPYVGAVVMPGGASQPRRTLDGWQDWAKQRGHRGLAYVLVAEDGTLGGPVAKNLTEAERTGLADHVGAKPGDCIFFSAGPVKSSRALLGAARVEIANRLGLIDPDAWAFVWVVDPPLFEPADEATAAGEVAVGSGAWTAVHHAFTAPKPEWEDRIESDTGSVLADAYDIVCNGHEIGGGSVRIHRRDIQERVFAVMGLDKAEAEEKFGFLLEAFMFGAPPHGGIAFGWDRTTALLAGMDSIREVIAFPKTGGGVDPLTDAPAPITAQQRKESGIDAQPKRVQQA

Q: `c1cnc(-c2nc(CN3CCC(c4ccn[nH]4)CC3)cs2)nc1` was tested. Which Percent Effect did it give?
A: The Percent Effect was -0.495%.

Q: How did the Percent Effect turn out when `CCOCC1CC2(CCN(C(=O)c3ccccn3)CC2)CO1` (stereo not given) was run?
A: The Percent Effect was 0.961%.

Q: `CCn1c(=O)nc2n1C(=O)N(c1cccc(Cl)c1)C2` was tested. Which Percent Effect did it give?
A: The Percent Effect was 0.929%.

Q: `Cc1ncsc1CN1CC[C@H]2C(=O)N(c3ccccc3)CCO[C@H]2C1` was tested. Which Percent Effect did it give?
A: Its Percent Effect is -1.84%.

Q: `CCn1c(N)nc2cc(C(=O)NCCc3ccccc3C)cnc21` was tested. Which Percent Effect did it give?
A: Its Percent Effect is 7.33%.

Q: Which Percent Effect does the source give for `Cn1cc(-c2nnn3c2COC(CNCc2nccs2)C3)cn1` (stereo not given) here?
A: The Percent Effect was -4.41%.

Q: Which Percent Effect does the source give for `CNCC(=O)N1CCC(c2ccnc(Nc3ccc(C)cn3)n2)C1` (stereo not given) here?
A: Its Percent Effect is 2.93%.

Q: Which Percent Effect does the source give for `Cc1cc(C)n(C2CCCN(C(=O)c3cnc4onc(C)c4c3)C2)n1` (stereo not given) here?
A: The Percent Effect was -0.75%.

Q: `CCc1cnc2c(c1Nc1ccc(OC)cc1)c(=O)n(C)c(=O)n2C` was tested. Which Percent Effect did it give?
A: Its Percent Effect is 0.831%.

Q: How did the Percent Effect turn out when `COc1ccc(COCC(O)CNC(=O)c2cccnc2)cc1` (stereo not given) was run?
A: The Percent Effect was -1.27%.

Q: With `Cc1ccoc1C(=O)N1CCO[C@H]2[C@H](OCC3CCOCC3)CC[C@@H]21` as the compound, how does the Percent Effect read?
A: Its Percent Effect is -4.72%.

Q: `O=c1cc(Cn2cncn2)nc2n1CCCN(CC1CC1)C2` was tested. Which Percent Effect did it give?
A: The Percent Effect was -4.96%.

Q: For `Cc1cc(C)n(CC2CCCN2C(=O)c2cc[nH]n2)n1` (stereo not given), which Percent Effect is on record?
A: The Percent Effect was -3.22%.

Q: `Cc1nn(-c2ccccc2)cc1C(=O)N1CCCC(n2cccn2)C1` (stereo not given) was tested. Which Percent Effect did it give?
A: The Percent Effect was -5.22%.

Q: With `Cc1noc(C)c1CN1C[C@@H]2COC[C@H](C(=O)N3CCCCO3)[C@@H]2C1` as the compound, how does the Percent Effect read?
A: The Percent Effect was 4.46%.

Q: `CC(C)Nc1nc(N2CCOCC2)nc2c1CN(CC(=O)N(C)C)CC2` was tested. Which Percent Effect did it give?
A: Its Percent Effect is 12.1%.

Q: For `COc1ccc(C)cc1S(=O)(=O)NCC(c1cccn1C)N(C)C` (stereo not given), which Percent Effect is on record?
A: Its Percent Effect is -4.54%.

Q: Which Percent Effect does the source give for `CCN(CC1CCOC1)C(=O)c1cccnc1N1CCOCC1` (stereo not given) here?
A: Its Percent Effect is -1.66%.

Q: Which Percent Effect does the source give for `Cn1cccc1CNC(=O)N(CCO)C1CCCc2ccccc21` (stereo not given) here?
A: The Percent Effect was -1.95%.

Q: `CNS(=O)(=O)c1ccc(CNC(=O)NCC2CCCO2)cc1` (stereo not given) was tested. Which Percent Effect did it give?
A: Its Percent Effect is 0.75%.

Q: `Fc1cccc(N2CCCC3(CN(Cc4ccncc4)CCO3)C2)c1` (stereo not given) was tested. Which Percent Effect did it give?
A: The Percent Effect was 5.63%.

Q: With `Cn1cc(Br)c(=O)c(NS(=O)(=O)c2ccc(F)cc2)c1` as the compound, how does the Percent Effect read?
A: The Percent Effect was -2.87%.

Q: With `O=C(NCc1ccc(-n2cncn2)nc1)c1ccoc1` as the compound, how does the Percent Effect read?
A: The Percent Effect was 3.8%.

Q: Which Percent Effect does the source give for `O=C([C@H]1CN(CCc2ccccc2)C[C@H]2OCC[C@@H]12)N1CCCO1` here?
A: The Percent Effect was 1.78%.

Q: Which Percent Effect does the source give for `COCCCN1CCCN(C(C)C(=O)Nc2ccnn2C(C)C)CC1` (stereo not given) here?
A: The Percent Effect was -3.7%.

Q: For `CC(C)c1cc(NCC(C)N2CCCC2)n2nccc2n1` (stereo not given), which Percent Effect is on record?
A: The Percent Effect was 1.77%.

Q: How did the Percent Effect turn out when `Fc1ccc(CNCC2OCCc3cn(CC4CC4)nc32)cc1` (stereo not given) was run?
A: The Percent Effect was -2.61%.

Q: `COCCC(=O)N1CCC2(COCc3cnc(N4CCOCC4)nc32)C1` (stereo not given) was tested. Which Percent Effect did it give?
A: The Percent Effect was 1.66%.

Q: For `Cn1cccc1-c1cc(C(=O)N2CC(c3cccnc3)C2)[nH]n1`, which Percent Effect is on record?
A: The Percent Effect was -0.915%.

Q: Which Percent Effect does the source give for `Cc1cc(C)n(CCCNC(=O)[C@@H](C)NC(=O)OC(C)(C)C)n1` here?
A: The Percent Effect was 2.46%.

Q: `CC(=O)N1CCOCC2(CCN(Cc3ccc(C)s3)CC2)C1` was tested. Which Percent Effect did it give?
A: Its Percent Effect is 0.408%.

Q: With `CCc1csc(C2CCCN(C(=O)c3cnn(CC)c3)C2)n1` (stereo not given) as the compound, how does the Percent Effect read?
A: The Percent Effect was 0.0599%.

Q: For `Cc1n[nH]c(C)c1NC(=O)CN1CCCC(CNC(=O)C(C)(C)C)C1` (stereo not given), which Percent Effect is on record?
A: Its Percent Effect is -4.35%.

Q: Which Percent Effect does the source give for `Cn1ncc2c1C(COCC1CC1)CN(Cc1ccc(F)cc1)C2` (stereo not given) here?
A: Its Percent Effect is -2.09%.

Q: `C[C@H]1C[C@@H]2CCN(C(=O)c3cccn3C)C[C@H]2O1` was tested. Which Percent Effect did it give?
A: Its Percent Effect is -3.96%.

Q: For `CN(C)C(=O)CN1C[C@@H]2CC[C@H](C1)N(Cc1cccc(Cl)c1Cl)C2`, which Percent Effect is on record?
A: Its Percent Effect is 0.661%.

Q: With `O=C(Nc1ccccc1F)N(CCO)Cc1ccsc1` as the compound, how does the Percent Effect read?
A: Its Percent Effect is -3.39%.

Q: Which Percent Effect does the source give for `CNC(=O)c1cccnc1Oc1ccccc1` here?
A: Its Percent Effect is -3%.

Q: `Cc1cccnc1CNc1cc(N2CCCC2CO)ncn1` (stereo not given) was tested. Which Percent Effect did it give?
A: The Percent Effect was -4.52%.

Q: How did the Percent Effect turn out when `Cn1ccnc1CN1CCN(CCOc2ccccc2C#N)CC1` was run?
A: The Percent Effect was -0.506%.
